Measured values from PubChem BioAssay (NCATS).
Results filed as inconclusive are left out. Activity calls are given as the source filed them. Unless noted, calls come from the whole dose curve; as a rule, active = well fitted curve in the direction sought with a large enough effect; inconclusive = small, poorly fitted or top-dose-only effect, or another doubt; inactive = no such curve, though single readings can be large; an effect the other way counts as inactive or inconclusive.

Experiments:
[1] = NCATS anti-infectives library activity on HEK293 viability as a counter-qHTS vs the C. elegans viability qHTS (AID 1745854); note: % is set by controls: 0 for no effect and ±100 for the full control effect
Outline: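 Cytotoxicity counter-screen to a worm viability qHTS: CellTiter-Glo luminescence read 10 min after reagent addition. Compounds (final up to 41.7 uM, a 1:5 dilution series) incubated 24 hr at 37C with 1,500 HEK293 cells per well; digitonin control.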

[2] = target: Phospholipid hydroperoxide glutathione peroxidase GPX4 (Homo sapiens) (UniProt P36969); assay: Primary qHTS Assay for Inhibitors of Recombinant Selenoprotein Glutathione Peroxidase 4 (GPX4) (AID 1845192); note: nearly all actives have a fitted effect of over 65% in size; note: potency is the fitted concentration of half-maximal effect
Phospholipid hydroperoxide glutathione peroxidase GPX4 (Homo sapiens), sequence (P36969 whole entry, looked up): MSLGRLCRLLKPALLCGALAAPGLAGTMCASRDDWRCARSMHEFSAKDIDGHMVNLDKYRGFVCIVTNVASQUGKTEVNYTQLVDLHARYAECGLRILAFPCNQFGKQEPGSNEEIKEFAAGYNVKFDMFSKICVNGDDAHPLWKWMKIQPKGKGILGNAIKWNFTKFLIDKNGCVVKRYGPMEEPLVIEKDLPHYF
Outline: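 qHTS, GR-coupled: GPX4 200 nM + cpd 30 min RT → GSH 1 mM, NADPH 0.5 mM, GR 100 nM → CHP 0.5 mM start; fluor 340/450 at t0 and t15 min; no-enzyme wells as control.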

[3] = target: Glutathione peroxidase 1 (Homo sapiens) (UniProt P07203); assay: Primary qHTS Assay for Inhibitors of Recombinant Selenoprotein Glutathione Peroxidase 1 (GPX1) (AID 1845191); note: nearly all actives have a fitted effect of over 65% in size
Glutathione peroxidase 1 (Homo sapiens), sequence (P07203 whole entry, looked up): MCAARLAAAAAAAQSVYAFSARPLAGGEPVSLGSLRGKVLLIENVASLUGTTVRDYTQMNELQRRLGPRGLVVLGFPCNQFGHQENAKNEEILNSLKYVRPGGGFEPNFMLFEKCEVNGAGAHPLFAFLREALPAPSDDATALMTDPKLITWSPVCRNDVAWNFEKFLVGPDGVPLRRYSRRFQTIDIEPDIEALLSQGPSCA
Outline: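 GPX1 10 nM, GR 100 nM, GSH 1 mM, NADPH 0.5 mM, CHP 0.5 mM (final). 30-min cpd preincubation, RT. Ex340/Em450 read t=0, t=15 min.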

[4] = NCATS anti-infectives library activity on the primary C. elegans qHTS viability assay (AID 1745855; calls by dose curve)
Outline: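 GFP read-out by 488 nm laser cytometry at day 0, 3 and 7, gated on object perimeter, area and peak intensity, scored viability of PE254-GFP-FLuc worms exposed to compound in S medium with bacterial capsules at 21 °C.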

[5] = Viability counterscreen for antagonist of constitutive androstane receptor (CAR) against the NCATS DSHEA and TCM libraries (AID 1794837);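 note: compound exposure lasted 24 h before viability reading; 0% is about no effect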
Outline: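 Cells: HepG2 line carrying CYP2B6 reporter and hCAR, seeded and attached 5 h. Then pin-transferred test substances plus agonist CITCO at 48 uM final; 24 h incubation; fluorogenic viability reagent, 1 h.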

[6] = Viability counterscreen for agonist of constitutive androstane receptor (CAR) against the NCATS DSHEA and TCM libraries (AID 1794838);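 note: HepG2 cells with CYP2B6 reporter and hCAR plus 0.75 µM PK11195 antagonist; 0% is about no effect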
Outline: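 Cell health was measured as CellTiter-Fluor signal in HepG2-CYP2B6-hCAR cells treated for 24 h with substances alongside the hCAR antagonist PK11195 (0.75 uM final).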

[7] = target: Nuclear receptor subfamily 1 group I member 3 (Homo sapiens) (UniProt Q14994); assay: Primary qHTS for agonist of constitutive androstane receptor (CAR) against the NCATS DSHEA and TCM libraries (AID 1794839);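 note: HepG2 cells expressing human CAR with a CYP2B6 reporter plus PK11195 antagonist; 0% is about no effect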
Nuclear receptor subfamily 1 group I member 3 (Homo sapiens), sequence (Q14994 whole entry, looked up): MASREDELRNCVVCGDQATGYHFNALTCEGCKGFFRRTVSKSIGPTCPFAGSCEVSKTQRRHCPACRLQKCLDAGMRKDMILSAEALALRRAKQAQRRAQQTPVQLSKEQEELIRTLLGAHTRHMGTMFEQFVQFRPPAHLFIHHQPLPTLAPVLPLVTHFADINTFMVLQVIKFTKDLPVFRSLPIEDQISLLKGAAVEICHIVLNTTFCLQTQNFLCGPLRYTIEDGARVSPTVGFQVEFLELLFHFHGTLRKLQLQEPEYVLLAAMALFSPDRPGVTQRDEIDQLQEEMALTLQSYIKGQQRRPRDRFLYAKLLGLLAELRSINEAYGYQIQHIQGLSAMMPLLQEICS
Outline: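 qHTS, agonist mode: HepG2-CYP2B6-hCAR, 2,500 cells/well, 5 h attach; cpds + PK11195 0.75 µM final; 24 h, 37 °C, 5% CO2. Readouts: CellTiter-Fluor (405/540 nm), then ONE-Glo luminescence.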

[8] = HepG2 viability counterscreen (readout 2: ATP content) against the NCATS DSHEA and TCM libraries (AID 1794840); note: 0% is about no effect
Outline: (§1)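 Same wells read twice: first fluorescence from cleaved GF-AFC substrate (25 uM final, 30 min, 37C) for live-cell protease, then CellTiter-Glo luminescence after 30 min at room temperature for ATP. HepG2 cells were exposed ~24 h to substances.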

[9] = HepG2 viability counterscreen (readout 1: protease activity) against the NCATS DSHEA and TCM libraries (AID 1794841);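 note: cells exposed to compounds for about 24 h before the protease read; 0% is about no effect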
Outline: as §1

[10] = target: Cytochrome P450 3A4 (Homo sapiens) (UniProt P08684); assay: qHTS for inhibitors of CYP3A4 against the NCATS DSHEA and TCM libraries (AID 1919971); note: potency is the fitted concentration of half-maximal effect
Cytochrome P450 3A4 (Homo sapiens), sequence (P08684 whole entry, looked up, canonical isoform): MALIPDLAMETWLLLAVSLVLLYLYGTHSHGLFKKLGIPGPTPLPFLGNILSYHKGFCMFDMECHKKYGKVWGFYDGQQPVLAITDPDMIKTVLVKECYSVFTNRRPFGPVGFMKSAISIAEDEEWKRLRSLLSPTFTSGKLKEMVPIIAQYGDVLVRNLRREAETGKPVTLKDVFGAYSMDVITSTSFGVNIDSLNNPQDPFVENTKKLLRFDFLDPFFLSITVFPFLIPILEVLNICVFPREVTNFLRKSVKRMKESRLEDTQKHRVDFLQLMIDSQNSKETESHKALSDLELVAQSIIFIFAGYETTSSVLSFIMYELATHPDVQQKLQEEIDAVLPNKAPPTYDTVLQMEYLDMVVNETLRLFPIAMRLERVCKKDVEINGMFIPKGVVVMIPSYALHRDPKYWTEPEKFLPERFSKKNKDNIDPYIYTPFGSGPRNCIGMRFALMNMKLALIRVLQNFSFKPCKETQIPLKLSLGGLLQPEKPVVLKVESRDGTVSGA
Outline: (§2)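 Each CYP isoform and its pro-luciferin substrate, at isoform-specific final concentrations, were preincubated 15 min at RT with substances. NADPH regeneration solution (1x) started a 30-45 min reaction, and P450-Glo luminescence was read.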

[11] = target: Cytochrome P450 2D6 (Homo sapiens) (UniProt P10635); assay: qHTS for inhibitors of CYP2D6 against the NCATS DSHEA and TCM libraries (AID 1919972); note: potency is the fitted concentration of half-maximal effect
Cytochrome P450 2D6 (Homo sapiens), sequence (P10635 whole entry, looked up): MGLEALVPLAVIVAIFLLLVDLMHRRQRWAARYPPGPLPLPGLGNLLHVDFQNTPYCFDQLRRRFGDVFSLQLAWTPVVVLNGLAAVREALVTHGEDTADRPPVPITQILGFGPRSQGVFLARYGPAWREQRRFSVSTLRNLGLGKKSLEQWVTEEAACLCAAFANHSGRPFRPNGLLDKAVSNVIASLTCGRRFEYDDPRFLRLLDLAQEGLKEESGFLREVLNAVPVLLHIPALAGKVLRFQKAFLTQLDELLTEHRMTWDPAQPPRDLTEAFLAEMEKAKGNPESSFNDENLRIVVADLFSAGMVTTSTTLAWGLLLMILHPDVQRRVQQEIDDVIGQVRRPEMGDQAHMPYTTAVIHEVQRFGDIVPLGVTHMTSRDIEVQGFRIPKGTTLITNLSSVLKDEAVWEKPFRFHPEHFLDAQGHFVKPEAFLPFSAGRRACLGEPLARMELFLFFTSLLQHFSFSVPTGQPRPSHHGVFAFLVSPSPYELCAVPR
Outline: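 CYP2D6 enzyme with pro-luciferin substrate in manufacturer buffer (typically 100 mM KPO4), preincubated 15 min RT with substances (most at 19.5 nM upward); NADPH regeneration system (1x) started 30–45 min RT reaction; P450-Glo luminescence read after 30 min; quinidine as intraplate control.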

[12] = target: Cytochrome P450 2C19 (Homo sapiens) (UniProt P33261); assay: qHTS for inhibitors of CYP2C19 against the NCATS DSHEA and TCM libraries (AID 1919974);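 note: luminescence from luciferin released by CYP2C19 oxidation of a pro-luciferin substrate; potency is the fitted concentration of half-maximal effect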
Cytochrome P450 2C19 (Homo sapiens), sequence (P33261 whole entry, looked up): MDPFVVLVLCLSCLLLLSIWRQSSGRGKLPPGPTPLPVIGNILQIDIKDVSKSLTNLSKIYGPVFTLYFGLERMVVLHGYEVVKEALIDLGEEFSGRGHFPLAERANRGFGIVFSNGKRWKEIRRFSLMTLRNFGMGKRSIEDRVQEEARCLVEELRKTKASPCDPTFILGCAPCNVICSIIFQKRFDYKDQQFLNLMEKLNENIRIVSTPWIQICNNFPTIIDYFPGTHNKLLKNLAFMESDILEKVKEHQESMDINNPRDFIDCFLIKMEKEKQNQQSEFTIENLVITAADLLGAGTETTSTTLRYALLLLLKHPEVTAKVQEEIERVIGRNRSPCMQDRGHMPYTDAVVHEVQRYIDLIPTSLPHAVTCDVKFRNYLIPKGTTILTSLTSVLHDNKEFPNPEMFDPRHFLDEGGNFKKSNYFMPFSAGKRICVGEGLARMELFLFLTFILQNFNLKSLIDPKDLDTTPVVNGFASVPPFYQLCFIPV
Outline: as §2

[13] = qHTS Counterscreen for compound interference against the NCATS DSHEA and TCM libraries (AID 1919978); details: firefly luciferase detection reagent interference, luminescence;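 note: compounds preincubated with 1 µM D-luciferin or buffer before detection reagent; % of control where 0% means no effect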
Outline: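 Compounds, titrated from 19.5 nM to 39.8 uM final, were pinned onto 1 uM D-luciferin or plain 100 mM potassium phosphate. After 15 min at room temperature, luciferin detection reagent was added for 30 min before the luminescence read.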

[14] = Dual reporter qHTS for agonist of Pregnane X Receptor (hPXR) against the NCATS DSHEA and TCM libraries: Fluorescence readout (AID 1920058); note: 0% is about no effect
Outline: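 Viability readout (CellTiter-Fluor, 405/540 nm, 1 h) from agonist-mode PXR dual reporter in hPXR-Luc HepG2 cells. Substances ~24 h, 37 °C, 5% CO2; rifampicin reference, tetraoctyl ammonium bromide cytotoxic control.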

[15] = target: Nuclear receptor subfamily 1 group I member 2 (Homo sapiens) (UniProt O75469); assay: Dual reporter qHTS for agonist of Pregnane X Receptor (hPXR) against the NCATS DSHEA and TCM libraries: Luminescence readout (AID 1920059); note: 0% is about no effect
Nuclear receptor subfamily 1 group I member 2 (Homo sapiens), sequence (O75469 whole entry, looked up): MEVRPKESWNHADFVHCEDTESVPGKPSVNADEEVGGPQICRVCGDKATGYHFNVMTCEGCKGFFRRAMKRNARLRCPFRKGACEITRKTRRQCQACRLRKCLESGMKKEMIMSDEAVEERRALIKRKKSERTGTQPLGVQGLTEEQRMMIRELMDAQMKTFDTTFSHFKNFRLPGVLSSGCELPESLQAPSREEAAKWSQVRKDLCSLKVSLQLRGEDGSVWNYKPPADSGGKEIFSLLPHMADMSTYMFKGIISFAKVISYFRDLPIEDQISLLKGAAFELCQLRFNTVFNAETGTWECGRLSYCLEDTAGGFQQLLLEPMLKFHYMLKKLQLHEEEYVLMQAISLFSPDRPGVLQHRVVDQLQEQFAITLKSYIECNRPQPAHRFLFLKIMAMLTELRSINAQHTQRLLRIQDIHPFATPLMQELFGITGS
Outline: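 hPXR-LucHepG2 cells in phenol red-free DMEM with 5% charcoal-stripped FBS, 2000 cells/well, attached 5 h, then exposed 24 h at 37C to compounds; rifampicin as positive agonist control (2.8 nM–92 uM). Luciferase luminescence read.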

[16] = target: Nuclear receptor subfamily 1 group I member 2 (Homo sapiens) (UniProt O75469); assay: Dual reporter qHTS for antagonist of Pregnane X Receptor (hPXR) against the NCATS DSHEA and TCM libraries: Luminescence Readout (AID 1920060);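 note: HepG2 cells carrying hPXR luciferase reporter stimulated with rifampicin at 2 µM; 0% is about no effect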
Outline: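 hPXR-Luc HepG2 cells exposed 24 h at 37 C to compounds with 2 uM rifampicin in antagonist mode; luciferase luminescence measured by ONE-Glo, with CellTiter-Fluor viability read beforehand.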

COC(=O)N[C@H](C(=O)N1CCC[C@H]1c1ncc(-c2ccc3c(c2)O[C@@H](c2ccccc2)n2c-3cc3cc(-c4cnc([C@@H]5CCCN5C(=O)[C@@H](NC(=O)OC)C(C)C)[nH]4)ccc32)[nH]1)C(C)C
active: Potency [2] 6.31 µM
inactive: Potency [1]

COC(=O)N[C@H](C(=O)N1CC2(CC2)C[C@H]1c1ncc(-c2ccc3c(c2)C(F)(F)c2cc(-c4ccc5nc([C@@H]6[C@H]7CC[C@H](C7)N6C(=O)[C@@H](NC(=O)OC)C(C)C)[nH]c5c4)ccc2-3)[nH]1)C(C)C
inactive: Potency [1] | Potency [3]
active: Potency [2] 3.55 µM

CC(=O)N[C@@H](CC(C)C)C(=O)N[C@@H](CC(C)C)C(=O)N[C@H](C=O)CCCN=C(N)N
inactive: Potency [1] | Potency [4]

Cn1c(=O)cc(N2CCC[C@@H](N)C2)n(Cc2ccccc2C#N)c1=O
inactive: Potency [1] | Potency [4] | Potency [3] | Potency [2]

COc1cc(-c2oc3cc(O)cc(O)c3c(=O)c2O)ccc1O
active: Potency [10] 11.2 µM | Potency [11] 4.47 µM | Potency [12] 7.94 µM
inactive: Potency [1] | outcome [5] | outcome [6] | Potency [7] | outcome [8] | outcome [9] | max response [13] -5.64% | outcome [14] | Potency [15] | outcome [16]
